1 sequence from paper PMC7862700, “An all-to-all approach to the identification of sequence-specific readers for epigenetic DNA modifications on cytosine” can be followed below.

Holding throughout (assay): DAPPL (digital affinity profiling via proximity ligation, sequencing); 10 mM Tris-HCl pH 7.5, 50 mM NaCl, 1 mM DTT, 4% glycerol, room temperature, 30 min; GST-TFs on glutathione beads, 16-mer random dsDNA library, 0.1% formaldehyde crosslink after washing; high values mean tight binding
Assay [1] concerns the target T1, FLI1 (Homo sapiens, UniProt Q01543 1-452).
T1 sequence: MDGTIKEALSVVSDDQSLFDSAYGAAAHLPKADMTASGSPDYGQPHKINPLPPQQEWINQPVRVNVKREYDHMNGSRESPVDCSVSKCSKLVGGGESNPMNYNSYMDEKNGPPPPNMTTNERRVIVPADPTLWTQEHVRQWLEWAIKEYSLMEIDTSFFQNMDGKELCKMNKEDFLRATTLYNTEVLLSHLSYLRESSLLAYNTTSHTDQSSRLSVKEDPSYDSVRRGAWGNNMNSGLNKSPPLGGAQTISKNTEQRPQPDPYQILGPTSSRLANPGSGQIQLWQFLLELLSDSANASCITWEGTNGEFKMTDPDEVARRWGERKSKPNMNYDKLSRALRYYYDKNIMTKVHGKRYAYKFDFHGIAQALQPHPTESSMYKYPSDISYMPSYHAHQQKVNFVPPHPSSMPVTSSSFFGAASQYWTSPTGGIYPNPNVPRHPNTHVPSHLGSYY
To be noted: protein: recombinant; tags: N-terminal GST; dsDNA, one strand shown. The method, boiled down: (§1)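 Pools were built from human transcription factors expressed in yeast as GST fusions, captured on glutathione beads and DNA-barcoded, along with a tag-only sample. Incubation with 200 nmole of a 16-mer random double-stranded DNA library lasted 30 min at room temperature in Tris/NaCl/DTT/glycerol buffer, and was followed by washing, 0.1% formaldehyde crosslinking, proximity ligation, PCR amplification and Illumina NextSeq500 sequencing. Binding signal is the quotient of each hexamer's read frequency for a factor and its frequency for the tag-only sample.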

The target of assay [2] is T2, ELK1 (Homo sapiens, UniProt P19419 1-428).
T2 sequence: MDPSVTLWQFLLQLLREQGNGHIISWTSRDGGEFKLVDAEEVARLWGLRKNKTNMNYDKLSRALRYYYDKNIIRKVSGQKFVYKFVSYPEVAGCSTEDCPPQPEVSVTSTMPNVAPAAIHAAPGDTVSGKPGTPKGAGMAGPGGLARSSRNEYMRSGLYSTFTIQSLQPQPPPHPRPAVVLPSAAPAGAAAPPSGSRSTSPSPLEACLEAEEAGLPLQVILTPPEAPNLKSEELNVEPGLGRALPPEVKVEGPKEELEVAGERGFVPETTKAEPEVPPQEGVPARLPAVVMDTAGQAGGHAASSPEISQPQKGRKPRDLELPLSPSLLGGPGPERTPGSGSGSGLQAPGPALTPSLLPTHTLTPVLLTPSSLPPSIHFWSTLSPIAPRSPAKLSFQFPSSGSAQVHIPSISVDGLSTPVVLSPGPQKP
To be noted: protein: recombinant; tags: N-terminal GST; dsDNA, one strand shown. A digest of the protocol: as §1

The target in assay [3] is T3, GABPA (Homo sapiens, UniProt Q06546 1-454).
T3 sequence: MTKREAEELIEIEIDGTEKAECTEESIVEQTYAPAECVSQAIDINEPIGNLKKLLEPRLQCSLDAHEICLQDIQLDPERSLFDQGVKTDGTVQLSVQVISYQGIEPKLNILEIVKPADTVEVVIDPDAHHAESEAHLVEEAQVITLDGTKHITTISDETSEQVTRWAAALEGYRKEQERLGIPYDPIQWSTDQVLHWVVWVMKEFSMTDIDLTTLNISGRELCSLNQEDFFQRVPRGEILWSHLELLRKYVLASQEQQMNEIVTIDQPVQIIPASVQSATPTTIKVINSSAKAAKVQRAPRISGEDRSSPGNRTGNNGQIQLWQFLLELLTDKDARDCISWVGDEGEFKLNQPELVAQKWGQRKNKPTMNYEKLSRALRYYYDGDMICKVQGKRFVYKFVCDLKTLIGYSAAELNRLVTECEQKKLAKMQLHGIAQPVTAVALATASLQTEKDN
To be noted: protein: recombinant; tags: N-terminal GST; dsDNA, one strand shown. The method, boiled down: as §1

In assay [4] the target is T4, ERG (Homo sapiens, UniProt P11308 1-479).
T4 sequence: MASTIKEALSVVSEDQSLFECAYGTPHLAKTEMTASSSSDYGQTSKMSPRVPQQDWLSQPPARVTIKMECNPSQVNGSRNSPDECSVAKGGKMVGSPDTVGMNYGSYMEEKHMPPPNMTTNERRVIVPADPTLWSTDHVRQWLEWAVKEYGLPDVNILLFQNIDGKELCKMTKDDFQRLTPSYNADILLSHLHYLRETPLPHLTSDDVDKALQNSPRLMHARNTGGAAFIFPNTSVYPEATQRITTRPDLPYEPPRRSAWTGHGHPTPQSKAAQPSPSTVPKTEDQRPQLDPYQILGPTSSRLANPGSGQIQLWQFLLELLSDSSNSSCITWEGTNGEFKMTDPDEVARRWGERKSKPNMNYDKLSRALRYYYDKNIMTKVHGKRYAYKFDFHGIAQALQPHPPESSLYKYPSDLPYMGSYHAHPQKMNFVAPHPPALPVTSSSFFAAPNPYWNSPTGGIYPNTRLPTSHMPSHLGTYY
The settings on record: protein: recombinant; tags: N-terminal GST; dsDNA, one strand shown. A digest of the protocol: as §1

Assay [5] addresses ELF1 (Homo sapiens, UniProt P32519 1-619). To be noted: protein: recombinant; tags: N-terminal GST; dsDNA, one strand shown. A digest of the protocol:
as §1

For assay [6], the target named is T5, EHF (Homo sapiens, UniProt Q9NZC4 1-300).
T5 sequence: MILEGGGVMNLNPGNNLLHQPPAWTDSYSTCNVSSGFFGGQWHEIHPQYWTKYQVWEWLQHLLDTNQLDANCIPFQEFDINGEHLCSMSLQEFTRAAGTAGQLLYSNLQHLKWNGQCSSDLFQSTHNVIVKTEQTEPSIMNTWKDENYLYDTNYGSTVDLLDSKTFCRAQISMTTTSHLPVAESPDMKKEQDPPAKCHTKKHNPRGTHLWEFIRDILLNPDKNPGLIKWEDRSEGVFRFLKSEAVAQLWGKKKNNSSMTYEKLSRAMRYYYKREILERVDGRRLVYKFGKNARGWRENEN
The settings on record: protein: recombinant; tags: N-terminal GST; dsDNA, one strand shown. A digest of the protocol:
as §1

For assay [7], the target named is SPI1 (Homo sapiens, UniProt P17947 1-270). To be noted: protein: recombinant; tags: N-terminal GST; dsDNA, one strand shown. The method, boiled down:
as §1

The target in assay [8] is SPIB (Homo sapiens, UniProt Q01892 1-262). The settings on record: protein: recombinant; tags: N-terminal GST; dsDNA, one strand shown. The method, boiled down: as §1
Sequence of SPIB (Q01892 whole entry): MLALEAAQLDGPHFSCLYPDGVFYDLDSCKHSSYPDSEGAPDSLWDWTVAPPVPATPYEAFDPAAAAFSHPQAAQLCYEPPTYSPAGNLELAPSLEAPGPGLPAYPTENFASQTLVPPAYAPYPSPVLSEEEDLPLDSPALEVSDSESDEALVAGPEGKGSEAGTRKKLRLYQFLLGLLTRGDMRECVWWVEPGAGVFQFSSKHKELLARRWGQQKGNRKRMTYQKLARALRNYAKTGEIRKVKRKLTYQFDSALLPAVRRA
For assay [9], the target named is T6, ELK3 (Homo sapiens, UniProt P41970 1-407).
T6 sequence: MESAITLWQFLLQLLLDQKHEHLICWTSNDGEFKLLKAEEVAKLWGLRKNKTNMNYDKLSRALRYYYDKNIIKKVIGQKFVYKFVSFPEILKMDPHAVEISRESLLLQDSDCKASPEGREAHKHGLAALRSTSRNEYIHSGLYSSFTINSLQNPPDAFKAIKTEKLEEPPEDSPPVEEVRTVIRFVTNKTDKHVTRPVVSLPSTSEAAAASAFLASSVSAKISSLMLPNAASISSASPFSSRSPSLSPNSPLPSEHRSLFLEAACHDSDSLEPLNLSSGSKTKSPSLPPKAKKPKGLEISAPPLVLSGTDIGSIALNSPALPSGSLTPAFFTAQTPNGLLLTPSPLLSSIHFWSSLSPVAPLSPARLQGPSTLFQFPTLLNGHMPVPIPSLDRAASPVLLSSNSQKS
The settings on record: protein: recombinant; tags: N-terminal GST; dsDNA, one strand shown. A digest of the protocol: as §1

Assay [10] has as its target T7, FEV (Homo sapiens, UniProt Q99581 1-238).
T7 sequence: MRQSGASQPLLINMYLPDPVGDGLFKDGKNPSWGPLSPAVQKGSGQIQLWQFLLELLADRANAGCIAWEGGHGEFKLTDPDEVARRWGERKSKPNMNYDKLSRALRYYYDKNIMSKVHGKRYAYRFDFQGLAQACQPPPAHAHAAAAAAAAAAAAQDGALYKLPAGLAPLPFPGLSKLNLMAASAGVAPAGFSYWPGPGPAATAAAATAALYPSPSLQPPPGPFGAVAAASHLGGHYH
The settings on record: protein: recombinant; tags: N-terminal GST; dsDNA, one strand shown. The method, boiled down: as §1

For assay [11], the target named is ETV5 (Homo sapiens, UniProt P41161 1-510). The settings on record: protein: recombinant; tags: N-terminal GST; dsDNA, one strand shown. A digest of the protocol: as §1
Sequence of ETV5 (P41161 whole entry): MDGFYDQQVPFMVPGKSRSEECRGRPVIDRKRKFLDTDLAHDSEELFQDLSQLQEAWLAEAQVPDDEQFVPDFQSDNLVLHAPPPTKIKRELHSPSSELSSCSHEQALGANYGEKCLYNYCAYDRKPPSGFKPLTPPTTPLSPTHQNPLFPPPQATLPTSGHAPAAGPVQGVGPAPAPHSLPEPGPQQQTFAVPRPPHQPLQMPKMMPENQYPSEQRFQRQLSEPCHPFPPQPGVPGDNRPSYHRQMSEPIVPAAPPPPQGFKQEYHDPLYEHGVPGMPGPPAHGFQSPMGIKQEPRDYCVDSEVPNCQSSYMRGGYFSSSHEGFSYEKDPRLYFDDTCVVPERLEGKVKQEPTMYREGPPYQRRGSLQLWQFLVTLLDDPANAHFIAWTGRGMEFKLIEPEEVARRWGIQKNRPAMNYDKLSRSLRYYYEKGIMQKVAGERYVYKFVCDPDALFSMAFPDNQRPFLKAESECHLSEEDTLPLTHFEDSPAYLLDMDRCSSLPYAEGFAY
In assay [12] the target is HSF1 (Homo sapiens, UniProt Q00613 1-529). The settings on record: protein: recombinant; tags: N-terminal GST; chain copies: 3; dsDNA, one strand shown. The method, boiled down:
as §1

The target of assay [13] is T8, SPIC (Homo sapiens, UniProt Q8N5J4 1-248).
T8 sequence: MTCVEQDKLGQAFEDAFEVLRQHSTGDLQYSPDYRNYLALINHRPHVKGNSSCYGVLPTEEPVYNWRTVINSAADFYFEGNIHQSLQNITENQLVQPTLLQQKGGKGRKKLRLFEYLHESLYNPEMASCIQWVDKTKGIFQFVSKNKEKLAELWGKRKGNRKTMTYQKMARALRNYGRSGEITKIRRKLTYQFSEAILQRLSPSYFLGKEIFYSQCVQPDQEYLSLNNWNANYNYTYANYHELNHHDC
To be noted: protein: recombinant; tags: N-terminal GST; dsDNA, one strand shown. The method, boiled down:
as §1

Assay [14] addresses ELF4 (Homo sapiens, UniProt Q99607 1-663). The settings on record: protein: recombinant; tags: N-terminal GST; dsDNA, one strand shown. A digest of the protocol:
as §1

The target of assay [15] is T9, ELK4 (Homo sapiens, UniProt P28324-2 1-405).
T9 sequence: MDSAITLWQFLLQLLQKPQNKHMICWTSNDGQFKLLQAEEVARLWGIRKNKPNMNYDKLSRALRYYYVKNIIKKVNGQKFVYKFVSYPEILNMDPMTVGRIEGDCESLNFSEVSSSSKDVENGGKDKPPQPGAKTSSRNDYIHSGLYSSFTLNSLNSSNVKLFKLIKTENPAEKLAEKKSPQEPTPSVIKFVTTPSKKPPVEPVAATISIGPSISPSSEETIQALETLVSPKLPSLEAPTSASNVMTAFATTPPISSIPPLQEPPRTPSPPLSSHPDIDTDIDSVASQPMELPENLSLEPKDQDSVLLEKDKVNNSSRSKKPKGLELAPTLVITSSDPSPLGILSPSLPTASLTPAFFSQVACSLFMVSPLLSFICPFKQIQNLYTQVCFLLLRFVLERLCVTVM
The settings on record: protein: recombinant; tags: N-terminal GST; dsDNA, one strand shown. The method, boiled down: as §1

The target of assay [16] is T10, ETV2 (Homo sapiens, UniProt O00321 1-342).
T10 sequence: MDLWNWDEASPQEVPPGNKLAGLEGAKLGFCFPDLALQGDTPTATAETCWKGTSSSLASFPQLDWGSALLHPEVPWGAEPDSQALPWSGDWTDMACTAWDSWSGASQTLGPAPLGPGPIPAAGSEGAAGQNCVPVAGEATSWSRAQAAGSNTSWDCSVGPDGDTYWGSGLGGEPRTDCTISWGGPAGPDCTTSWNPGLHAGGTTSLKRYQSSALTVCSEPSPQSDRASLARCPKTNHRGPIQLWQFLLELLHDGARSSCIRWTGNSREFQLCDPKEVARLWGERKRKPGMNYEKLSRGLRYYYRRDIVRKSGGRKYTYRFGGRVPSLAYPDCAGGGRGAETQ
To be noted: protein: recombinant; tags: N-terminal GST; dsDNA, one strand shown. The method, boiled down:
as §1

Assay [17] has as its target T11, ELF3 (Homo sapiens, UniProt P78545 1-371).
T11 sequence: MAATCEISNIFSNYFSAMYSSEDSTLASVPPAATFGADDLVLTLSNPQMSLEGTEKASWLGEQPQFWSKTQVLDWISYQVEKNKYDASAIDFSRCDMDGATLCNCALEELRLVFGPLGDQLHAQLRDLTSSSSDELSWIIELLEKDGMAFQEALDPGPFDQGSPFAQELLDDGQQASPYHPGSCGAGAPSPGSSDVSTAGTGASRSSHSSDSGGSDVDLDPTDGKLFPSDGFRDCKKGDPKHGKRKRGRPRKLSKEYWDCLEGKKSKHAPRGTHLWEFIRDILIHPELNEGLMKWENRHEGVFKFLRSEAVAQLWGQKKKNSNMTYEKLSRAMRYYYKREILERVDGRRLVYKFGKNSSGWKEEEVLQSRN
To be noted: protein: recombinant; tags: N-terminal GST; dsDNA, one strand shown. The method, boiled down: as §1

The target of assay [18] is CRX (Homo sapiens, UniProt O43186 1-299). The settings on record: protein: recombinant; tags: N-terminal GST; dsDNA, one strand shown. The method, boiled down: as §1
Sequence of CRX (O43186 whole entry): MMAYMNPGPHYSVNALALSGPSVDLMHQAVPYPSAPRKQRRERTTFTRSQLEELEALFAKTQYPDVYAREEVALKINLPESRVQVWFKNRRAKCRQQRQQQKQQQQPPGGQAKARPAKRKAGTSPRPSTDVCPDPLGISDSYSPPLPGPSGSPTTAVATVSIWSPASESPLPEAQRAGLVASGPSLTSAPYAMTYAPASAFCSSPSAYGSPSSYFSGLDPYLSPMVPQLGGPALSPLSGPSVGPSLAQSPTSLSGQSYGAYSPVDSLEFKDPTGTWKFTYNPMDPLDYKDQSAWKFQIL
For assay [19], the target named is ETV1 (Homo sapiens, UniProt P50549 1-477). To be noted: protein: recombinant; tags: N-terminal GST; dsDNA, one strand shown. A digest of the protocol:
as §1

Sequence of ELF1 (P32519 whole entry): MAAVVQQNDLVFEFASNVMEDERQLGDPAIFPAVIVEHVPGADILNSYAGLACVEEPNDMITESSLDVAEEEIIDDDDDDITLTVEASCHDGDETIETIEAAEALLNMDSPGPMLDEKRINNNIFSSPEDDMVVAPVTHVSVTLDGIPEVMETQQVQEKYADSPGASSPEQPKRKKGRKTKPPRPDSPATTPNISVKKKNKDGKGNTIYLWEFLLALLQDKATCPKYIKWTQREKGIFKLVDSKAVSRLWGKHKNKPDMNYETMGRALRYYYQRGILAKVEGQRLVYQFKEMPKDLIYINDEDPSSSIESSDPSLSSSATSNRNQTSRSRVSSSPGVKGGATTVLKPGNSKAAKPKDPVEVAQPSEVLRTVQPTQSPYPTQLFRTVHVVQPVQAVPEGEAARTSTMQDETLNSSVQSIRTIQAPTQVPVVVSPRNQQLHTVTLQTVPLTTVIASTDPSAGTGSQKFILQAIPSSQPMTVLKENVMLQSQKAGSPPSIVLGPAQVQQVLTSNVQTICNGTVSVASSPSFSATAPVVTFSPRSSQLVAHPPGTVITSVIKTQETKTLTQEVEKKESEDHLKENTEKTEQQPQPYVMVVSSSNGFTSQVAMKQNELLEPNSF
Sequence of ETV1 (P50549 whole entry): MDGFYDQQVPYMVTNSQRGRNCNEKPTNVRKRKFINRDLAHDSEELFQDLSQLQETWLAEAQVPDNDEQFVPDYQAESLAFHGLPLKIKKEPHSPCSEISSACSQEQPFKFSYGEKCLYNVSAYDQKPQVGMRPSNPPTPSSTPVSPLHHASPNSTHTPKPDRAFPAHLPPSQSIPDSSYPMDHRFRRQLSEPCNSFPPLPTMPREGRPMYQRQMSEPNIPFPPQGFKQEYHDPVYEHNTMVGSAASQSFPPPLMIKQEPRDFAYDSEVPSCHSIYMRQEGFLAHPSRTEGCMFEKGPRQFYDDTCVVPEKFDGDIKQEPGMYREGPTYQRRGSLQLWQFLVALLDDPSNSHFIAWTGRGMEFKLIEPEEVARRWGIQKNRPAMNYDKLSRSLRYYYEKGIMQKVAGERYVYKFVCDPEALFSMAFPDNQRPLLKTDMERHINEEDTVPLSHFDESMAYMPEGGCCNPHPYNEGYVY
Sequence of HSF1 (Q00613 whole entry): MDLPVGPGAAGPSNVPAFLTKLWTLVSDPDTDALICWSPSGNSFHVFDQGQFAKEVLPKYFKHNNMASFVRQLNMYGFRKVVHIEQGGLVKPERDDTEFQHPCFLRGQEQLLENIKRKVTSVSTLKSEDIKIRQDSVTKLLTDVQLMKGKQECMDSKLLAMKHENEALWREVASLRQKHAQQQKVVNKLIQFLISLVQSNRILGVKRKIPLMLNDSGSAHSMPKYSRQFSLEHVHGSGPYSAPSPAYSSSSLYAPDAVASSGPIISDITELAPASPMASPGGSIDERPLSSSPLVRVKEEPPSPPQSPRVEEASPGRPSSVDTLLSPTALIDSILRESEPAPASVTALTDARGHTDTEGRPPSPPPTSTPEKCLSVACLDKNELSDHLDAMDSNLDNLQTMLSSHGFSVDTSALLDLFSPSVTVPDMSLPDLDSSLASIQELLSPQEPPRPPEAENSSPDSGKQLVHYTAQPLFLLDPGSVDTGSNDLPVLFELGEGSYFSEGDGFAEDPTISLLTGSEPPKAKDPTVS
Sequence of ELF4 (Q99607 whole entry): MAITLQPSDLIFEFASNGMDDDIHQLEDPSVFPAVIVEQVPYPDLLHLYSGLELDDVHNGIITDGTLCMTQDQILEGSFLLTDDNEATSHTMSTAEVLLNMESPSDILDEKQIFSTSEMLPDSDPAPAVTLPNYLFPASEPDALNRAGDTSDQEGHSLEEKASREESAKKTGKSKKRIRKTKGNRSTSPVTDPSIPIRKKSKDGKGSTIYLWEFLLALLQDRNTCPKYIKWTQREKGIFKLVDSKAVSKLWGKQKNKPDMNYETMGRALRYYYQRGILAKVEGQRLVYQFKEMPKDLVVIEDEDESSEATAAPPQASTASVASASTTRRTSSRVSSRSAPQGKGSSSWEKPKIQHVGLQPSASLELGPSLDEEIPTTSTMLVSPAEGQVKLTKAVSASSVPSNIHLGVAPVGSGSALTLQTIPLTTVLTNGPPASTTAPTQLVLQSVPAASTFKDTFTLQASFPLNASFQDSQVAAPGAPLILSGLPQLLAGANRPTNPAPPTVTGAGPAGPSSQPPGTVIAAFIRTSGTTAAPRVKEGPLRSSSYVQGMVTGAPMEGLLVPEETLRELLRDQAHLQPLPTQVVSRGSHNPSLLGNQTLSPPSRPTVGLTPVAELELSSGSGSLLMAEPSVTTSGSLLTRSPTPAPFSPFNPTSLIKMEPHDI

Regarding CCCTAA, the binding signal is 1.16 fold enrichment (6-mer frequency, TF over GST control) in assay [1]; 1.19 fold enrichment (6-mer frequency, TF over GST control) in [2]; 1.15 fold enrichment (6-mer frequency, TF over GST control) in assay [3]; 1.17 fold enrichment (6-mer frequency, TF over GST control) in assay [4]; 1.25 fold enrichment (6-mer frequency, TF over GST control) in assay [5]; 1.24 fold enrichment (6-mer frequency, TF over GST control) in assay [6]. In addition, the binding signal in assay [7] is 1.2 fold enrichment (6-mer frequency, TF over GST control); in [8] it was 1.29 fold enrichment (6-mer frequency, TF over GST control); in assay [9] it was 1.28 fold enrichment (6-mer frequency, TF over GST control); in [10], 1.18 fold enrichment (6-mer frequency, TF over GST control); in assay [11], 1.28 fold enrichment (6-mer frequency, TF over GST control); in assay [12], 1.29 fold enrichment (6-mer frequency, TF over GST control). Moreover, the binding signal in assay [13] was 1.24 fold enrichment (6-mer frequency, TF over GST control); in [14], 1.28 fold enrichment (6-mer frequency, TF over GST control); in assay [15], 1.28 fold enrichment (6-mer frequency, TF over GST control); in assay [16], 1.23 fold enrichment (6-mer frequency, TF over GST control); in [17], 1.25 fold enrichment (6-mer frequency, TF over GST control); in [18], 1.71 fold enrichment (6-mer frequency, TF over GST control). Also, the binding signal in [19] is 1.23 fold enrichment (6-mer frequency, TF over GST control).
